The panel holds about 83,000 compounds, 20% with a hit somewhere; the sample as a whole holds those more often.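 How to read the values: 0–100, growth inhibition (40 = 60% inhibited); 0, no net growth; -100 to 0, cell death (-40 = 40% of starting cells died; -100 = all dead).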 Calls of active or inactive are those of the source. The calls were made as follows: active = growth percent below 10; inactive = the rest.
These molecules were tested on KM12 colon (assay: NCI-60 one-dose screen, 48 h (100 = growth as untreated, 0 = no growth, -100 = all killed)). Conditions: 10 µM.
In the case of CC(=O)NNc1ccc2nnc(-c3ccc(Br)cc3)n2n1, the growth is reported as 105% (inactive). With O=C(Nc1ccc(I)cc1F)c1cc(-c2ccc(F)cc2F)ccc1O the growth was 6.39% (active). With CS(=O)(=O)Nc1ccc(-c2ccc3c(c2)ncn3-c2ccc(NC(=O)Nc3ccc(Br)cc3)cc2)cc1 the growth was 2.79% (active). With Cc1ccc(NCC(=O)Nn2c(COc3ccccc3)nc3ccccc3c2=O)cc1 the growth was 100% (inactive). In the case of C=CC(=O)Nc1ccc(C(=O)/C=C/c2ccc(N(C)CCF)cc2)c(O)c1, the growth is reported as -82.6% (active). Cc1ccc(C(C)C)cc1NC(=O)c1ccccc1O was tested, and the growth was 48.5% (inactive). Nc1nc(Nc2ccccc2)nn1Cc1c(Cl)cccc1Cl was tested, and the growth was 13% (inactive). For COc1ccc(-c2cc(-c3cc(C(=O)c4ccccc4)n4ccc(C)cc34)nc(N)c2C#N)cc1, the growth was 85.4% (inactive). CC(=O)Oc1ccccc1C(=O)Oc1ccc(C(=O)/C=C/c2ccncc2)cc1 was tested, and the growth was 22% (inactive). For CC1(C)CC[C@]23CC[C@]4(C)[C@H](CC[C@@H]5[C@@]6(C)CC[C@H](N)C(C)(C)[C@@H]6CC[C@]54C)[C@H]2[C@H]1OC3=O, the growth was -86.6% (active). For COc1ccc(/C=C/C(=O)c2ccc(S(=O)(=O)NCCNc3nc(Nc4ccc(F)cc4)nc(N(C)C)n3)cc2)cc1, the growth was -26.1% (active). In the case of O=C(c1ccc(Cl)cc1)C1[C@H](c2ccccc2Br)[C@@H](c2ccccc2)NC12C(=O)Nc1ccc(Br)cc12 (some centres undefined), the growth is reported as 11.8% (inactive). For COc1cnc2c(c1)C(=O)c1c-2n(CCCNC(C)C)c(=O)c2cc(OC)c(OC)cc12, the growth was 29.5% (inactive). With CC(=O)Nc1ccc(-n2cnc3cc(-c4ccc(NS(C)(=O)=O)cc4)ccc32)cc1 the growth was 39.8% (inactive). CC[C@@]1(O)C(=O)OCc2c1cc1n(c2=O)Cc2c-1nc1cc(F)c(C)c3c1c2[C@@H](N)CC3 was tested, and the growth was 3.85% (active). COc1ccc2c(c1)N=C(C(=O)O)/C2=C/c1sc(Nc2ccc(O)cc2)nc1O was tested, and the growth was 57.9% (inactive). In the case of COc1ccc(NC(=O)CSc2nnc(-c3ccc4nc(-c5ccc(Cl)cc5)[nH]c4c3)o2)cc1, the growth is reported as 60.4% (inactive). In the case of CC(=O)Nc1ccc(-c2cn(-c3cccc(C(=O)Nc4cc(CN5CCOCC5)cc(C(F)(F)F)c4)c3)nn2)cn1, the growth is reported as -42.7% (active). COc1ccc(-c2nc(Nc3ccccc3S(N)(=O)=O)c3ccccc3n2)cc1 was tested, and the growth was 6.25% (active). In the case of Cc1ccc(CSc2nc(-c3ccc(F)cc3)c(C#N)c(=O)[nH]2)cc1, the growth is reported as 97% (inactive). In the case of COc1cccc(COc2ccc(/C=C3\Oc4cc(O)ccc4C3=O)cc2)c1, the growth is reported as 26.1% (inactive). CC(=O)Nc1ccc(-n2cnc3cc(-c4ccc(O)cc4)ccc32)cc1F was tested, and the growth was 4.96% (active). In the case of CC1CC(c2ccc(N(C)C)cc2)=NN1c1nc(O)c(C2=c3cc(Br)ccc3=NC2=O)s1 (centres undefined), the growth is reported as 73.2% (inactive). CN1CCc2c(sc3ncnc(N/N=C/c4ccc5ccccc5c4)c23)C1 was tested, and the growth was 78.1% (inactive). For O=C(Nc1ccc(Cl)c(C(F)(F)F)c1)c1cncc(C#Cc2cnc3ccc(N4CCOCC4)nn23)c1, the growth was -21.5% (active). For O=C(N=Nc1c(O)[nH]c2ccc(Br)cc12)c1ccc2nc(-c3ccccc3)[nH]c2c1, the growth was 2.92% (active). With COc1cc(/C=C/C(=O)c2ccc(F)cc2)ccc1Oc1nc(Nc2ccc(F)cc2)nc(N(C)C)n1 the growth was 61% (inactive). In the case of O=C1Nc2ccc(Cl)cc2/C1=C/c1cccc(OCc2ccccn2)c1, the growth is reported as -32.3% (active). In the case of Cc1cc(C(F)(F)F)ccc1C(=O)Nc1sc2c(c1C#N)CCC(=O)C2, the growth is reported as -8.98% (active). COc1ccc(C(=O)NC(=S)N2CCN(c3ncnc4c3cnn4-c3ccccc3)CC2)cc1 was tested, and the growth was 84.4% (inactive). In the case of Cn1cc(/C=N/Nc2ccnc3cc(Cl)ccc23)c2ccccc21, the growth is reported as -94.3% (active). In the case of COc1ccc(N(C)c2cc(C#N)nc3ccccc23)cc1N, the growth is reported as 9.27% (active). In the case of Cc1cc2nc3c4ccccc4n(CCO)c3nc2cc1C, the growth is reported as 92.2% (inactive). For CCCn1c(=O)c2[nH]c(-c3ccc(OCc4nc5ccc(F)cc5[nH]4)cc3)nc2n(CCC)c1=O, the growth was 55.7% (inactive). With Cc1cc(=O)oc2cc(OCCCCOc3ccc(/C=C/C(=O)Nc4cccc(Cl)c4)cc3)ccc12 the growth was 72.5% (inactive). For CCOC(=O)c1sc(N/N=C(\C)c2ccc3c(c2)Nc2ccccc2S3)nc1C, the growth was 7.04% (active). Cc1nn(-c2ccccc2)c2ncn(CC(=O)N/N=C/c3c[nH]c4ccccc34)c(=O)c12 was tested, and the growth was 92.4% (inactive).

The molecules below were run on MDA-MB-468 breast in the same assay as above. Conditions: 10 µM.
In the case of CC(=O)NNc1ccc2nnc(-c3ccc(Br)cc3)n2n1, the growth is reported as 97.4% (inactive). In the case of O=C(Nc1ccc(I)cc1F)c1cc(-c2ccc(F)cc2F)ccc1O, the growth is reported as -26.8% (active). For CS(=O)(=O)Nc1ccc(-c2ccc3c(c2)ncn3-c2ccc(NC(=O)Nc3ccc(Br)cc3)cc2)cc1, the growth was -10.7% (active). With Cc1ccc(NCC(=O)Nn2c(COc3ccccc3)nc3ccccc3c2=O)cc1 the growth was 80.1% (inactive). For C=CC(=O)Nc1ccc(C(=O)/C=C/c2ccc(N(C)CCF)cc2)c(O)c1, the growth was -73.6% (active). For Cc1ccc(C(C)C)cc1NC(=O)c1ccccc1O, the growth was 40% (inactive). Nc1nc(Nc2ccccc2)nn1Cc1c(Cl)cccc1Cl was tested, and the growth was 5.3% (active). In the case of COc1ccc(-c2cc(-c3cc(C(=O)c4ccccc4)n4ccc(C)cc34)nc(N)c2C#N)cc1, the growth is reported as 48.6% (inactive). In the case of CC(=O)Oc1ccccc1C(=O)Oc1ccc(C(=O)/C=C/c2ccncc2)cc1, the growth is reported as -59.3% (active). With CC1(C)CC[C@]23CC[C@]4(C)[C@H](CC[C@@H]5[C@@]6(C)CC[C@H](N)C(C)(C)[C@@H]6CC[C@]54C)[C@H]2[C@H]1OC3=O the growth was -95.6% (active). For COc1ccc(/C=C/C(=O)c2ccc(S(=O)(=O)NCCNc3nc(Nc4ccc(F)cc4)nc(N(C)C)n3)cc2)cc1, the growth was -3.57% (active). With O=C(c1ccc(Cl)cc1)C1[C@H](c2ccccc2Br)[C@@H](c2ccccc2)NC12C(=O)Nc1ccc(Br)cc12 (some centres undefined) the growth was -39.8% (active). In the case of COc1cnc2c(c1)C(=O)c1c-2n(CCCNC(C)C)c(=O)c2cc(OC)c(OC)cc12, the growth is reported as 8.82% (active). With CC(=O)Nc1ccc(-n2cnc3cc(-c4ccc(NS(C)(=O)=O)cc4)ccc32)cc1 the growth was 54.6% (inactive). In the case of CC[C@@]1(O)C(=O)OCc2c1cc1n(c2=O)Cc2c-1nc1cc(F)c(C)c3c1c2[C@@H](N)CC3, the growth is reported as -77.2% (active). With COc1ccc2c(c1)N=C(C(=O)O)/C2=C/c1sc(Nc2ccc(O)cc2)nc1O the growth was 12.3% (inactive). In the case of COc1ccc(NC(=O)CSc2nnc(-c3ccc4nc(-c5ccc(Cl)cc5)[nH]c4c3)o2)cc1, the growth is reported as 90.8% (inactive). CC(=O)Nc1ccc(-c2cn(-c3cccc(C(=O)Nc4cc(CN5CCOCC5)cc(C(F)(F)F)c4)c3)nn2)cn1 was tested, and the growth was -92.1% (active). In the case of COc1ccc(-c2nc(Nc3ccccc3S(N)(=O)=O)c3ccccc3n2)cc1, the growth is reported as -13.4% (active). With Cc1ccc(CSc2nc(-c3ccc(F)cc3)c(C#N)c(=O)[nH]2)cc1 the growth was 126% (inactive). COc1cccc(COc2ccc(/C=C3\Oc4cc(O)ccc4C3=O)cc2)c1 was tested, and the growth was 12.2% (inactive). CC(=O)Nc1ccc(-n2cnc3cc(-c4ccc(O)cc4)ccc32)cc1F was tested, and the growth was -12.3% (active). With CC1CC(c2ccc(N(C)C)cc2)=NN1c1nc(O)c(C2=c3cc(Br)ccc3=NC2=O)s1 (centres undefined) the growth was 54.2% (inactive). In the case of CN1CCc2c(sc3ncnc(N/N=C/c4ccc5ccccc5c4)c23)C1, the growth is reported as 42% (inactive). With O=C(Nc1ccc(Cl)c(C(F)(F)F)c1)c1cncc(C#Cc2cnc3ccc(N4CCOCC4)nn23)c1 the growth was -30.8% (active). For O=C(N=Nc1c(O)[nH]c2ccc(Br)cc12)c1ccc2nc(-c3ccccc3)[nH]c2c1, the growth was -85.8% (active). With COc1cc(/C=C/C(=O)c2ccc(F)cc2)ccc1Oc1nc(Nc2ccc(F)cc2)nc(N(C)C)n1 the growth was 28% (inactive). With O=C1Nc2ccc(Cl)cc2/C1=C/c1cccc(OCc2ccccn2)c1 the growth was -30% (active). For Cc1cc(C(F)(F)F)ccc1C(=O)Nc1sc2c(c1C#N)CCC(=O)C2, the growth was -44.4% (active). For COc1ccc(C(=O)NC(=S)N2CCN(c3ncnc4c3cnn4-c3ccccc3)CC2)cc1, the growth was 61.2% (inactive). For Cn1cc(/C=N/Nc2ccnc3cc(Cl)ccc23)c2ccccc21, the growth was -83.5% (active). With COc1ccc(N(C)c2cc(C#N)nc3ccccc23)cc1N the growth was 3.98% (active). For Cc1cc2nc3c4ccccc4n(CCO)c3nc2cc1C, the growth was 74.4% (inactive). CCCn1c(=O)c2[nH]c(-c3ccc(OCc4nc5ccc(F)cc5[nH]4)cc3)nc2n(CCC)c1=O was tested, and the growth was -12.7% (active). Cc1cc(=O)oc2cc(OCCCCOc3ccc(/C=C/C(=O)Nc4cccc(Cl)c4)cc3)ccc12 was tested, and the growth was 3.36% (active). With CCOC(=O)c1sc(N/N=C(\C)c2ccc3c(c2)Nc2ccccc2S3)nc1C the growth was 8.47% (active). For Cc1nn(-c2ccccc2)c2ncn(CC(=O)N/N=C/c3c[nH]c4ccccc34)c(=O)c12, the growth was 102% (inactive).
